{"source": "the supplement of paper PMC13380429", "key": {"[1]": {"system": "Vero E6 infected with SARS-CoV-2", "assay": "morphology score (similarity to uninfected cells); higher = more like uninfected cells", "details": "24 h"}, "[2]": {"system": "Vero E6 infected with SARS-CoV-2", "assay": "SARS-CoV-2 infection rate relative to infected DMSO; higher = more infection, active = 60 or less", "details": "24 h"}}}
{"smiles": "Nc1nc(=O)n([C@@H]2O[C@H](CO)[C@@H](O)[C@@H]2F)cc1I", "note": "[fiacitabine] (10 µM)", "values": [{"measurement": "morphology score", "setting": "[1]", "result": -0.0647}, {"measurement": "SARS-CoV-2 infection rate", "setting": "[2]", "result": "111% (inactive)"}]}
{"smiles": "Cc1cccc(-c2[nH]c(C(C)(C)C)nc2-c2ccc3nccnc3c2)n1", "note": "(10 µM)", "values": [{"measurement": "morphology score", "setting": "[1]", "result": -0.0319}, {"measurement": "SARS-CoV-2 infection rate", "setting": "[2]", "result": "100% (inactive)"}]}
{"smiles": "CC(C)C[C@H](NC(=O)[C@H](CCc1ccccc1)NC(=O)CN1CCOCC1)C(=O)N[C@@H](Cc1ccccc1)C(=O)N[C@@H](CC(C)C)C(=O)[C@@]1(C)CO1", "note": "[carfilzomib] (0.833333 µM)", "values": [{"measurement": "morphology score", "setting": "[1]", "result": 0.00273}, {"measurement": "SARS-CoV-2 infection rate", "setting": "[2]", "result": "42% (active)"}]}
{"smiles": "C[C@]12CCC(=O)C=C1C=C[C@@H]1[C@@H]2CC[C@@]2(C)[C@H]1CC[C@@]21CCC(=O)O1", "note": "[canrenone] (10 µM)", "values": [{"measurement": "morphology score", "setting": "[1]", "result": 0.219}, {"measurement": "SARS-CoV-2 infection rate", "setting": "[2]", "result": "94% (inactive)"}]}
{"smiles": "N#Cc1ccc(COC[C@H]2O[C@@H](n3c(NCc4ccc(Cl)c(Cl)c4)nc4c(N)ncnc43)[C@H](O)[C@@H]2O)cc1", "note": "(10 µM)", "values": [{"measurement": "morphology score", "setting": "[1]", "result": 0.0983}, {"measurement": "SARS-CoV-2 infection rate", "setting": "[2]", "result": "106% (inactive)"}]}
{"smiles": "CNC(C)(C)Cc1ccccc1", "note": "[mephentermine] (10 µM)", "values": [{"measurement": "morphology score", "setting": "[1]", "result": -0.196}, {"measurement": "SARS-CoV-2 infection rate", "setting": "[2]", "result": "117% (inactive)"}]}
